{"source": "PubChem BioAssay (NCI)", "note": "Several values for one entry are separate records, joined by “and”; a condition that tells them apart may be missing. Identical values can stand only once. Compounds without any hit were thinned out: in the full panel of roughly 79,000, 15% have a hit. Unmarked numbers belong to inactive results. Activity calls are given as the source filed them. Rule as the data show it: active = growth inhibition above about 70%; inactive = the rest."}
{"test": "NCI Yeast Anticancer Drug Screen. Data for the mlh1 rad18 strain (AID 175)", "details": "S. cerevisiae mlh1 rad18 strain growth inhibition; at 50.0 µM; stronger effect = higher value", "how_it_was_run": "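Genetically defined yeast (DNA repair-deficient) exposed to compounds; growth inhibition determined relative to vehicle.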"}
{"smiles": "NC1(P(=O)(O)O)CCCCC1", "growth inhibition": "-10.5%"}
{"smiles": "CC([NH-])C[NH-].CC([NH-])C[NH-].[Co].[NH2-].[NH2-]", "note": "(stereo not given)", "growth inhibition": "18.4%"}
{"smiles": "Cc1cccc(-n2c(C)nc3ccccc3c2=O)c1C", "growth inhibition": "-13.1%"}
{"smiles": "CN1CCOC(c2ccccc2)c2ccsc2CC1", "note": "(stereo not given)", "growth inhibition": "16.8%"}
{"smiles": "Cc1cccc(C)c1N", "growth inhibition": "16.8%"}
{"smiles": "O=C(Cc1cccc([N+](=O)[O-])c1)Nc1cccc(S(=O)(=O)F)c1", "growth inhibition": "23.9%"}
{"smiles": "O=C1/C(=C\\c2cc3ccccc3c3ccccc23)N2CCC1CC2", "growth inhibition": "1%"}
{"smiles": "CCCCCC[C@@H](O)[C@@H]1C2=C(C[C@H]([C@H](O)[C@@H]3CC=CC(=O)O3)CC3=C(C(=O)OC3=O)[C@@H]1O)C(=O)OC2=O", "growth inhibition": "19.6%"}
{"smiles": "CCCO[As](=O)(OCCC)OCCC", "growth inhibition": "-9.1%"}
{"smiles": "COc1ccc(C(=O)Cc2c(C(=O)c3ccccc3)c3ccccc3n2C(=O)c2ccccc2)cc1", "growth inhibition": "5.75%"}
{"smiles": "CC(N)Cc1ccc(Cl)cc1", "note": "(stereo not given)", "growth inhibition": "3.6%"}
{"smiles": "CCC1CN2CCC3(C(=O)Nc4ccccc43)C2CC1/C(=C/OC)C(=O)OC", "note": "(stereo not given)", "growth inhibition": "12.4%"}
{"smiles": "CCC[CH2][Sn]([CH2]C)([CH2]C)[CH2]C", "growth inhibition": "31.3%"}
{"smiles": "C/C(=N\\N(C)C)C(CN1CCCCC1)C(c1ccccc1)c1c(O)c2ccccc2oc1=O", "note": "(stereo not given)", "growth inhibition": "-9%"}
{"smiles": "CCCCCCCCCCCCCC[As](=O)(O)O", "growth inhibition": "44.5%"}
{"smiles": "CN1CCC2=C(c3ccccc3)c3ccccc3C2C1", "note": "(stereo not given)", "growth inhibition": "3.55%"}
{"smiles": "[CH3][Sn]1([CH3])[O]C(=O)c2ccccc2C(=O)[O]1", "growth inhibition": "-13.8%"}
{"smiles": "CN1CCc2c([nH]c3ccccc23)C1", "growth inhibition": "-45.1%"}
{"smiles": "Cc1ccc(OP(=O)(Oc2ccc(C)c(C)c2)Oc2ccc(C)c(C)c2)cc1C", "growth inhibition": "-17%"}
{"smiles": "[O-][N+]12CCCCC1C1CC(C2)C2CCCC(c3ccccc3)N2C1", "note": "(stereo not given)", "growth inhibition": "-59.2%"}
{"smiles": "Cc1cccc(NC(=O)CCl)c1", "growth inhibition": "19.8%"}
{"smiles": "COC(C(=O)C(O)C(C)O)C1Cc2cc3cc(OC4CC(OC(C)=O)C(OC5CC(O)C(OC)C(C)O5)C(C)O4)cc(O)c3c(O)c2C(=O)C1OC1CC(OC2CC(OC3CC(C)(O)C(OC(=O)C(C)C)C(C)O3)C(O)C(C)O2)C(O)C(C)O1", "note": "(stereo not given)", "growth inhibition": "1.2% and 17.1%"}
{"smiles": "CCOP(=O)(OCC)/C(C#N)=C/c1cn(C)cn1", "growth inhibition": "-21.8%"}
{"smiles": "OCN1CCC23c4c5ccc(O)c4OC2C(O)C=CC3C1C5", "note": "(stereo not given)", "growth inhibition": "-12%"}
{"smiles": "C/C=C(\\C)C(=O)OC1CCN2CC=C(COC(=O)C(O)(C(C)O)C(C)(C)O)C12", "note": "(stereo not given)", "growth inhibition": "-0.55%"}
{"smiles": "ClCCN(CCCl)c1ccc(N=Cc2ccccc2)cc1", "growth inhibition": "44.6%"}
{"smiles": "Cn1c(O)c(C=N)c(=O)n(C)c1=O", "growth inhibition": "4.7%"}
{"smiles": "O=P1(C(Cl)Cl)OCCCO1", "growth inhibition": "-0.15%"}
{"smiles": "CN(C(=O)Oc1ccccc1)c1ccc(S(=O)(=O)F)cc1", "growth inhibition": "98.7% (active)"}
{"smiles": "CC(C)=NNC1=NC(CC(C)C)P(=O)(NCCCCNP2(=O)SC(NN=C(C)C)=NC2CC(C)C)S1", "note": "(stereo not given)", "growth inhibition": "6.15%"}
{"smiles": "O=C([O-])C(F)(F)F.O=[N+]([O-])O.[Co+3].[NH2-].[NH2-].[NH2-].[NH2-].[NH2-]", "growth inhibition": "39.6%"}
{"smiles": "ClCCN(CCCl)c1ccc(-c2csc(Cc3ccccc3)n2)cc1", "growth inhibition": "-19.9%"}
{"smiles": "CCOc1ccc2c(N/N=C/c3ccc(N(CCCl)CCCl)cc3)cc(C)nc2c1", "growth inhibition": "96.3% (active)"}
{"smiles": "C[CH2][Sn]([CH2]C)([O]c1cccccc1=O)[O]c1cccccc1=O", "growth inhibition": "52.5%"}
{"smiles": "COc1cc(C(=O)O)cc(OC)c1OC", "growth inhibition": "-9.95%"}
{"smiles": "CN(C)/N=C(\\CCN1CCCC1)CC(c1ccccc1)c1c(O)c2ccccc2oc1=O", "note": "(stereo not given)", "growth inhibition": "50.3%"}
{"smiles": "Cn1c(=S)[nH]n(CCOc2ccccc2)c1=S", "growth inhibition": "-6.05%"}
{"smiles": "CC(C)(NC1=NCCO1)c1ccccc1", "growth inhibition": "62%"}
{"smiles": "c1cc[c]([Ge]([c]2ccccc2)[c]2ccccc2)cc1.c1cc[c]([Ge]([c]2ccccc2)[c]2ccccc2)cc1", "growth inhibition": "-3.65%"}
{"smiles": "C/C=C/C=C\\C=C/C(O)CC(OP(=O)(O)O)C(C)(O)/C=C/C1CC=CC(=O)O1", "note": "(stereo not given)", "growth inhibition": "-44.2%"}
